# Shown are actives, neighbours in structure and some others; about 2.5% of the full set was active somewhere.
# HTT promoter inh = Primary qHTS for Identification of Small Molecule Inhibitors of Huntingtin Promoter Activity | 48,000 compounds, 0.93% hits | Potency, µM (highest dose often 57.5 µM), actives largely listed as inhibitors | HEK293 HTT promoter firefly luciferase reporter, 24 h; also: nearly all actives have a fitted effect of over 50% in size
#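 Firefly luciferase readout (Dual-Glo, 10 min RT) after 24 h, 37 °C compound exposure (final up to 57.5 uM) of HEK293 reporter cells cultured 24 h beforehand; PTC124 at 50 uM final as control inhibitor; activity scaled vehicle 0%, zero RLU -100%.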
# GALK inh = qHTS Assay for Inhibitors of Human Galactokinase (GALK): NCGC Sytravon Library Screen | recombinant GALK, Kinase-Glo ATP luminescence, 1 h | 44,000 tested, under 10 active | Potency, µM (top dose mostly 57.5 µM), most hits filed as inhibitors
# Target sequence (P51570 whole entry, looked up): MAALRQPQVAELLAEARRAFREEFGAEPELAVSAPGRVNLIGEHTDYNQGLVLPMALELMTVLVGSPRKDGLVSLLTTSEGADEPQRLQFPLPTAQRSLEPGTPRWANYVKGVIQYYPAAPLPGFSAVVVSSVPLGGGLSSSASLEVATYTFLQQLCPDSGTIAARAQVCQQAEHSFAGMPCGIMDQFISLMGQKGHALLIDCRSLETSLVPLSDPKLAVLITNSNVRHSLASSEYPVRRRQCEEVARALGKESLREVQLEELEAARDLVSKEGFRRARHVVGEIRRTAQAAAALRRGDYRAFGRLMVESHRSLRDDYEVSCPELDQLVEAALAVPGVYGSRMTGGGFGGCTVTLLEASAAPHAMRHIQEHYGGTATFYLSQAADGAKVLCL
#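 Compounds were pinned into ATP buffer, then GALK-galactose mix was added (final 5 nM enzyme, 35 uM ATP, 100 uM galactose, pH 8.0). After 1 h at room temperature, Kinase-Glo Plus was added and luminescence read.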
# TSG101-PTAP inh = qHTS Validation Assay for Inhibitors of HIV-1 Budding by Blocking the Interaction of PTAP/TSG101: Sytravon Library Screen | Potency, µM (highest dose often 115 µM), usual class: inhibitors | 44,000 tested, under 10 active | Fluorescence polarization, FITC-PTAP peptide/Tsg101, 20 min | AID 1347069, 2019
#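 Fluorescence polarization: Tsg101 binding domain (10 uM final) in 10 mM HEPES pH 7.5, 0.15 M NaCl, 0.01% Tween 20, 3 mM EDTA, 0.1 mM TCEP; compounds pinned; FITC-PTAP peptide 50 nM final; 20 min, r.t.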
# HTT-AS act = Primary qHTS for Identification of Small Molecule Activators of Huntingtin-Antisense Promoter Activity; HEK293 HTT-AS promoter firefly luciferase reporter, 24 h; response scale: percent change from vehicle, -100% = no light; Potency, µM (top dose mostly 57.5 µM), usual class: activators; 48,000 compounds, 0.24% hits; AID 1508624, 2021; also: nearly all actives have a fitted effect of over 55% in size
#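 HEK293 Fluc reporter, 2,500 cells/well, 24 h pre-culture; cpds up to 57.5 uM final, 24 h 37 degrees C; Dual-Glo, 10 min RT; normalized vehicle = 0%, zero RLU = -100%.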
# NTMT1 inhibitor = Primary qHTS for Inhibitors of N-terminal methyltransferase 1 (NTMT1): MTaseGlo Assay; NTMT1 MTase-Glo SAH luminescence, purified enzyme; Potency, µM (series often up to 114 µM), actives largely listed as inhibitors; 59,000 compounds, 2.5% hits; AID 1645870, 2021; also: nearly all actives have a fitted effect of over 65% in size
# SKOV3 invasion = Primary qHTS assay for Inhibitors of ovarian cancer metastasis using an organotypic tumor microenvironment (TME) model; Potency, µM (highest dose often 45.8 µM), usual class: inhibitors; SKOV3ip1-GFP adhesion/invasion on 3D omental model, fluorescence; AID 1963576, 2024; 46,000 compounds, 0.1% hits; also: nearly all actives have a fitted effect of over 65% in size
#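 Adhesion/invasion was scored as fixed GFP-labeled SKOV3ip1 cell counts (488/509 nm), normalized to DMSO and tomatine controls. Cancer cells in serum-free medium, with four compound doses (0.36-46 umol/L), sat 2 hr at RT then 16 hr at 37 C on a 48 hr fibroblast/mesothelial/ECM culture.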
# Numbers stand for hits; 0 = inactive; ? = inconclusive; - = no result shown; ! = not active in a repeat; [ ] = remark or other dose. Calls follow the shape of the dose curve; as a rule, active = well fitted curve in the direction sought with a large enough effect; inconclusive = small, poorly fitted or top-dose-only effect, or another doubt; inactive = no such curve, though single readings can be large; an effect the other way counts as inactive or inconclusive.
SMILES,HTT promoter inh,GALK inh,TSG101-PTAP inh,HTT-AS act,NTMT1 inhibitor,SKOV3 invasion
CN(C)c1cc(NC(=O)CNC(C)(C)C)c(O)c2c1C[C@@H]1C[C@H]3[C@H](N(C)C)C(=O)C(C(N)=O)=C(O)[C@@]3(O)C(=O)C1=C2O,0,-,-,0,40µM,0
N#CC(c1ccnc(OCc2ccc(CN3CCOCC3)cc2)n1)c1nc2ccccc2s1 (configuration not stated),-,-,-,-,0,-
Oc1ccc(CNc2cc(Cl)ccn2)c2cccnc12,-,-,-,-,0,-
CCc1ccccc1NC(=O)Cn1c(=O)oc2ccccc21,0,0,0,0,0,0
CCOc1ccc(NC(=O)c2ccc3c(=O)n4c(nc3c2)CCCCC4)cc1,0,0,0,0,0,0
COC1OC(O)C2(CCC3(O2)C(C)CC2OC(=O)C4(C)CCCC3(C)C24)C1O (configuration not stated),-,-,-,-,0,-
Cc1ccc(Cl)cc1Nc1nn2c(=O)c3ccc(C(=O)NCc4cccs4)cc3nc2s1,?,0,0,0,79µM,0
O=C(Nc1noc2ccccc12)c1cccc(Cl)c1Cl,0,0,0,?,0,0
CCOc1ccc(CCNC(=O)c2cc3sccc3n2Cc2ccccn2)cc1OCC,-,-,-,-,0,-
COc1cc2c(Oc3ccc4[nH]c(C)cc4c3F)ncnc2cc1OCCCN1CCCC1,?,-,-,0,45µM!,0
O=C(Nc1nc2c(Cl)cccc2s1)c1ccc(S(=O)(=O)N2CCc3ccccc32)cc1,?,0,0,0,0,?
COc1ccc(N2CCN(CCCNC(=O)c3ccc4nc(N5CCCCC5)sc4c3)CC2)cc1,?,0,0,0,22µM,0
CCOC(=O)c1c(-c2ccccc2)no[n+]1[O-],-,-,-,-,0,-
Cc1cc2oc(=O)c(CC(=O)O)c(C)c2c2occ(-c3ccc(F)cc3)c12,0,0,0,?,40µM,0
CC(C)(C)C1CCc2nc(NC(=O)c3cccc(Cl)c3)sc2C1 (configuration not stated),0.35µM,0,0,0,0,0
CCc1ccc(S(=O)(=O)c2cnc(SCC(=O)Nc3ccc(OC)cc3OC)[nH]c2=O)cc1,0,0,0,0,0,0
Cc1sc2c(c1C)c(=O)n(Cc1ccccc1)c(=O)n2Cc1ccc(F)cc1,0,0,0,0,0,0
CC(=O)Nc1cccc(-c2nc(-c3ccccc3)no2)c1,0,0,0,1.1µM,0,0
c1cncc(CNc2ncnc3ccc(-c4ccoc4)cc23)c1,-,-,-,-,0,-
O=C(Nc1sc2c(c1C(=O)Nc1cccc(Cl)c1)CCCC2)c1cccs1,0,0,0,0,25.1µM,0
Oc1cc(CNC(=S)/C=C/c2cc(O)c(O)c(Br)c2)cc(O)c1O,-,-,-,-,45µM,-
CC(=O)OC1C(CO)OC(O[C@H]2[C@H](OC(=O)[C@]34CCC(C)(C)C[C@H]3C3=CCC5[C@@]6(C)CC[C@H](O[C@@H]7O[C@H](C(=O)O)[C@@H](O)[C@H](O[C@@H]8OC[C@@H](O)[C@H](O)[C@H]8O)[C@H]7O[C@@H]7O[C@H](CO)[C@H](O)[C@H](O)[C@H]7O)[C@@](C)(C=O)C6CC[C@@]5(C)[C@]3(C)C[C@H]4O)O[C@H](C)[C@H](OC3OC(C)C(OC4OCC(O)C(O)C4O)C(O)C3O)[C@@H]2O)C(O)C1O (some centres not stated),-,-,-,-,0[6.45 µM],-
CO[C@@]1(NC(=O)CSCC#N)C(=O)N2C(C(=O)O)=C(CSc3nnnn3C)CS[C@@H]21,0,-,-,0,14µM,-
CC(C)c1cc(C(=O)N2CC[C@H](NC(=O)C3CC3)C2)n[nH]1,-,-,-,-,0,-
CN1CCN(c2ccc(Nc3nc(-c4ccncc4)nc4ccccc34)cc2F)CC1,-,-,-,-,22µM,-
